# Bioassay records: PubChem BioAssay, Sanford-Burnham Center for Chemical Genomics
# Artemis inh – Artemis endonuclease inhibitors, primary screen, biochemical, fluorescence intensity, FAM/BHQ-1 hairpin substrate | recombinant Artemis, quenched FAM hairpin cleavage fluorescence | 30,000 tested, 0.78% active | AID 686954, 2013 | inhibition, % at 10 µM;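 active = at 10 µM dose, at least 30% inhibition, measured as corrected fluorescence normalized to stimulator and neutral control wells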
# Target sequence (Q96SD1 whole entry, looked up): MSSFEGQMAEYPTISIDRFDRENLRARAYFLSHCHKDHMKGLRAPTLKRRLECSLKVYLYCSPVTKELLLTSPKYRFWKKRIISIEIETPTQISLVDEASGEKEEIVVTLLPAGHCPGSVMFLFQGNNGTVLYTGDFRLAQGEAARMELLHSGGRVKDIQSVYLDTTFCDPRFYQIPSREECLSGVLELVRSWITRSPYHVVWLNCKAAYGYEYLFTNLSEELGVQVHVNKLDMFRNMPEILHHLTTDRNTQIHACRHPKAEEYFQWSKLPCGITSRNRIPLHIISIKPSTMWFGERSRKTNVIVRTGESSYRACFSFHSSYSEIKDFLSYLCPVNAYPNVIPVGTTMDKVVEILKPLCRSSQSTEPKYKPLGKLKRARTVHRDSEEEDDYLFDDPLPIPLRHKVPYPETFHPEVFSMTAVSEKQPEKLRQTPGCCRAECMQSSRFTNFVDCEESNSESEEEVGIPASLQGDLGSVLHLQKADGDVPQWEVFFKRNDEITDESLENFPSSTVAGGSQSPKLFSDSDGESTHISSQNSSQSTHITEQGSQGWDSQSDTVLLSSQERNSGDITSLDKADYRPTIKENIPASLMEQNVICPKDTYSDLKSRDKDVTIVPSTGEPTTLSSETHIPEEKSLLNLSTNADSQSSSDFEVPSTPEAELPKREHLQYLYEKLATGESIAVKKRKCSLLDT
# Starred values were filed as active, the others as inactive. Only a selection was taken, and hits are over-represented in it overall.
SMILES,Artemis inh
CC(C)OC(=O)c1c(N)n(Cc2ccco2)c2nc3ccccc3nc12,5.2
CSc1ncc(Cl)c(C(=O)O)n1 (tested in a mixture with another compound),-1.1
CCOC(=O)c1c(N)n(CCCOC(=O)c2ccco2)c2nc3ccccc3nc12,24.6
CCOP(=O)(CN(CC)CCNP(=O)(OCC)OCC)OCC,-4.6
Nc1c(C(=O)NC2CCCC2)c2nc3ccccc3nc2n1CC1CCCO1 (centres undefined),30.6*
COc1ccc(OCC(=O)N2CCN(CC3CC4C=CC3C4)CC2)cc1 (centres undefined),-3.8
O=[P+](Cc1ccccc1)Cc1ccccc1,-1.7
CC(=O)c1ccc2c(c1)C1C(Cl)C(Sc3ccccc3[N+](=O)[O-])CC1C(c1ccccc1[N+](=O)[O-])N2 (centres undefined),31.0*
O=C1c2ccccc2C(=O)N1Cc1nc2ccccc2c(=O)n1-c1ccc(Br)cn1,-6.3
O=c1cccc2n1CC1CC2CN(c2ncnc3c2cnn3-c2ccc(Cl)cc2)C1 (centres undefined),-2.1
Cc1ccc(-n2c(O)c(C=NC3CCCC3)c(=O)[nH]c2=O)c(C)c1,4.3
O=C(O)CP(=O)(O)c1ccc(Cl)cc1,-6.7
Cc1nonc1-c1nc(-c2nonc2N)n[nH]1,-0.5
CCOC(=O)N1CCC(NC(=O)CCc2nc(C3=CCN(C)CC3)no2)CC1,0.1
COc1cc(NC(=O)CN2C3CCC2CC(O)(c2cccnc2)C3)cc(OC)c1 (centres undefined),1.5
O=C(Cn1c2c(c(-c3ccccc3Cl)cc1=O)CCC2)N1CCC2(CC1)OCCO2,-2.6
COCCCn1c(N)c(C(=O)OCCOC)c2nc3ccccc3nc21,38.0*
COC(=O)c1c(N)n(Cc2ccc(OC)cc2)c2nc3ccccc3nc12,31.0*
CCC(CC)C1C(C#N)=C(N)Oc2c1c(=O)oc1ccccc21 (centres undefined),5.4
CC(C)OCCCNC(=O)c1c(N)n(Cc2cccs2)c2nc3ccccc3nc12,14.6
COCCOC(=O)c1c(N)n(Cc2ccco2)c2nc3ccccc3nc12,18.1
COCCOC(=O)c1c(N)n(Cc2ccc(OC)cc2)c2nc3ccccc3nc12,10.1
Cc1nc2c(=O)n(C)c(=O)nc-2n(C)n1,78.4*
O=C(Nc1ccc(Br)cc1)c1nn(C23CC4CC(CC(C4)C2)C3)cc1Br,4.4
COC(=O)C1CN(C#N)N(c2ccc(Cl)cc2)C12c1ccccc1-c1ccccc12 (centres undefined),13.8
